From PubChem BioAssay
In the library only some 21% were active in any assay of this set; here they are far more common.
Pf growth 48h: P. falciparum growth inhibition at 48 hours (one generation). P. falciparum luciferase growth in erythrocytes, 48 h. Potency, µM (doses to about 28.7 µM), hits mostly inhibitors. 310,000 tested, 5.9% active. AID 504832
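Cell-based growth assay: transgenic P. falciparum expressing firefly luciferase, cultured in red cells within RPMI 1640 containing 0.5% w/v Albumax, 24 mM bicarbonate and gentamycin. A drop in luciferase activity indicates inhibition.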
Cycloheximide cs: counter-screen for Shiga toxin inhibitors: cycloheximide protein synthesis inhibition; 300,000 tested, 12% active; cell reporter, cycloheximide protein synthesis inhibition counterscreen; max response, %; in the data active = max response mostly above about 13%, no sharp cut-off; inactive = mostly below about 14%; note: read at 38.3 µM for the half of the compounds with a filed dose
Shiga inhibitor: blocks Shiga toxin action in Vero cells; Vero cells, Shiga toxin protein synthesis inhibition reporter; inhibition, % at 38.7 µM; 290,000 tested, 9.2% active; in the data active = inhibition mostly above about 28%, no sharp cut-off; inactive = mostly below about 43%
NS1 inh: inhibitors of influenza NS1 protein function. Potency, µM (doses to about 46.1 µM). 270,000 tested, 0.4% active; calls by dose curve; note: actives are rising curves; nearly all actives have a fitted effect of over 50% in size
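In this qHTS, NS1 from influenza A is expressed in budding yeast, where it slows growth. Cells are switched from glucose to 2% galactose medium (pH 6.0, -URA), treated with compound, and growth recovery is read at OD600.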
Pf growth 96h: P. falciparum growth inhibition at 96 hour, primary screen for plastid delayed-death inhibitors | 320,000 tested, 6.9% active | Potency, µM (titrated, usually from 28.7 µM), actives largely listed as inhibitors | P. falciparum luciferase reporter growth, 96 h
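Cell-based qHTS: luciferase-tagged P. falciparum in erythrocytes (2% hematocrit, 0.05% parasitemia final) incubated with compounds for 96 hours, 37 C, 5% CO2; luciferase detection reagent then added and luminescence measured.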
FBPA Giardia inh: blocks Giardia fructose-bisphosphate aldolase activity | purified Giardia FBPA | Potency, µM (top dose mostly 59.6 µM), most hits filed as inhibitors | 290,000 tested, 0.71% active; note: nearly all actives have a fitted effect of over 55% in size
Target sequence (A8B2U2 whole entry, looked up): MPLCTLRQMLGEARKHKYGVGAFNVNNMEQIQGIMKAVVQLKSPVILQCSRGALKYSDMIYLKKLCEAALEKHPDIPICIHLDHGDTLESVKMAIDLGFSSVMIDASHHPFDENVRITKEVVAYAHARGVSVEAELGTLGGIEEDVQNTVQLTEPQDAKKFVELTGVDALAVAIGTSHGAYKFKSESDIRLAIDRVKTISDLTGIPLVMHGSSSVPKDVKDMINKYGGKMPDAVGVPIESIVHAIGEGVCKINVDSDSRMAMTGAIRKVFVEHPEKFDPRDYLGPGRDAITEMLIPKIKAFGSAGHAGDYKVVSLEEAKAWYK
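40 nM FBPA preincubated 10 min at RT with compound (up to 57.5 uM final), then substrate plus GAPDH/TPI/NAD/arsenate coupling and diaphorase/resazurin added. Fluorescence read after 20 min at RT, 525/598 nm.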
Hits are given with their value; 0 = inactive; ? = inconclusive; - = no result shown; [ ] = remark or other dose. Unless noted, calls come from the whole dose curve; as a rule, active = well fitted curve in the direction sought with a large enough effect; inconclusive = small, poorly fitted or top-dose-only effect, or another doubt; inactive = no such curve, though single readings can be large; an effect the other way counts as inactive or inconclusive.

SMILES	Pf growth 48h	Cycloheximide cs	Shiga inhibitor	NS1 inh	Pf growth 96h	FBPA Giardia inh
Cc1cc(C)nc(SCC(=O)NNS(=O)(=O)c2ccc(C#N)cc2)n1	0	-	-	-	0	-
O=C1NC(=O)[C@]2(Cc3ccccc3N3CCN(c4ccccc4)CC32)C(=O)N1c1ccccc1 (stereo not given in full)	?	25.0	75.9	0	0	0
O=c1c2cnn(-c3ccccc3)c2nc(-c2cccs2)n1-c1cccc(Cl)c1	13µM	0	0	0	?	0
O=C(Nc1ccccc1C(=O)O)C1=NN=CC1	0	0	0	0	0	0
Fc1ccc(C[n+]2c(-c3ccccc3)cc(-c3ccccc3)cc2-c2ccccc2)cc1	0.93µM	-	-	-	0.37µM	-
COC(=O)[C@@]1(Cc2ccc(OC)cc2)[C@H]2c3cc(C(=O)N4CCCC4)n(Cc4nc5ccccc5[nH]4)c3C[C@H]2CN1C(=O)c1ccccc1	-	-	-	-	-	0
COc1ccc2o/c(=N\O)c(C(=O)Nc3ccccc3OC)cc2c1	0	0	0	0	-	0
CC(=O)N1N=C(c2ccc3nccnc3c2)CC1c1ccccc1 (stereo not given)	0	0	0	0	0	0
O=C(Nc1ccc(Cl)cc1)OCc1cn(-c2ccccc2)nn1	0	30.2	0	-	0	0
COc1ccc(OC)c(NC(=O)c2ccccc2NC(=O)c2ccco2)c1	3.3µM	0	0	0	0	0
O=C(O)CCCCCCCCc1cn(CC2CCCCC2)nn1	0	0	0	0	?	0
CCOc1ccccc1N1CC(C(=O)Nc2ccc(S(=O)(=O)N3CCCCC3)cc2)CC1=O (stereo not given)	0	-	-	-	?	-
CC(C)c1ccc(CC(NC(=O)c2ccccc2)C(=O)NCC(=O)O)cc1 (stereo not given)	0[5.75 µM]	0	0	-	0	0
CCC1=NN(C(=O)c2ccc(Br)cc2)C(O)(c2ccc(C)cc2)C1 (stereo not given)	0	33	32	0	0	0
CC1=CCC(COC(=O)Nc2ccccc2)CC1 (stereo not given)	0	51	82	0	0	0
COc1ccc(NC(=O)CSc2nnc(NC(=O)c3ccco3)s2)cc1OC	0	0	0	0	0	-
Cc1ccc(CN(Cc2cc3cc4c(cc3[nH]c2=O)OCCO4)Cc2nnnn2Cc2ccco2)cc1	-	0	0	0	?	?
O=C(CCC(=O)OCC(=O)c1ccc([N+](=O)[O-])cc1)Nc1ccccc1Cl	?	0	0	0	13µM	-
CCC1SC(CC)C(=O)N(CC(=O)NCc2ccc(F)cc2)C1=O (stereo not given)	0	0	0	-	0	0
COc1ccc(Cl)cc1-c1nc(-c2ccc(NC(=O)c3cccs3)cc2)no1	0	85.2	34.3	0	0	0
CC(=O)c1cccc(NC(=O)N2CCC(NC(=O)C34CC5CC(CC(C5)C3)C4)CC2)c1	?	0	0	-	0	0
CC(C)C[C@H](NC(=O)N1CC(=O)Nc2ccccc21)C(=O)N[C@@H](Cc1ccccc1)C(=O)O	0	0	0	0	?	0
CCOC(=O)N1CCN(C(=O)Nc2ccc3nc(-c4ccccn4)c(-c4ccccn4)nc3c2)CC1	0	0	0	0	0	?
C[N+](C)(C)c1ccc(/C=N/Nc2nc(Cl)c(C#N)c(Cl)c2Cl)cc1	2.1µM	0	0	0	?	0
O=C(Cc1ccc(Cl)cc1)Nc1ccc(Br)cc1	0	30.5	73.8	-	0	0
SMILES	Pf growth 48h	Cycloheximide cs	Shiga inhibitor	NS1 inh	Pf growth 96h	FBPA Giardia inh
O=C(Nc1cccc(Cl)c1)c1nc[nH]c1C(=O)N1CCN(c2ccccc2)CC1	0	-	-	-	?	-
Cc1cc(C(=O)N/N=C/c2ccncc2)c2ccccc2n1	0	0	0	0	0	0
O=C(CSc1nc(C(F)(F)F)cc(=O)[nH]1)NCc1ccc2c(c1)OCO2	?	-	-	-	0	-
COc1cc(/C=N/NC(=O)C23CC4CC(CC(C4)C2)C3)cc(Br)c1O	0	0	25.6	0	0	0[12.9 µM]
CCOC(=O)C(=CNc1cc(Cl)c(-c2ccco2)c(Cl)c1)C(=O)OCC	11.7µM	0	0	0	0	0
FC(F)(F)c1ccc(NC(=S)NC2CCCCC2)cc1	?	44	82	-	?	0
CCCNC(=O)C(Cc1cccc(Cl)c1)NC(=O)c1ccccc1 (stereo not given)	?	-	-	-	0	-
O=C(CN1CCN(c2ccccn2)CC1)Nc1cccc(Br)c1	0[0.00184 µM]	0	0	0	0	0
Cc1nc(NC(=O)c2cc3c(s2)CCCCC3)sc1C(=O)N(C)C	0	21.2	102.0	0	-	0
COc1ccc(NC(=O)CSc2nnnn2C2CCCCC2)cc1	0	0	0	0	0	0
